Test results: PubChem BioAssay (NCATS)
Records with an inconclusive call do not appear. Where a call stands in place of a potency, no number is given. The source made the active and inactive calls. Calls follow the shape of the dose curve; as a rule, active = well fitted inhibition curve with a large enough effect; inconclusive = small, poorly fitted or top-dose-only effect; inactive = flat fitted curve, though single readings scatter.

biological target: Calcium and integrin-binding protein 1 (Homo sapiens) (UniProt Q99828); experiment: Primary qHTS for Identification of Calcium Integrin Binding Protein 1 (CIB1) Competitor (AID 1508620); conditions: CIB1-GST / FITC-alphaIIb peptide fluorescence polarization; series mostly up to 114 µM; also: top concentration of the series differs between compounds
Sequence (Q99828 whole entry, looked up): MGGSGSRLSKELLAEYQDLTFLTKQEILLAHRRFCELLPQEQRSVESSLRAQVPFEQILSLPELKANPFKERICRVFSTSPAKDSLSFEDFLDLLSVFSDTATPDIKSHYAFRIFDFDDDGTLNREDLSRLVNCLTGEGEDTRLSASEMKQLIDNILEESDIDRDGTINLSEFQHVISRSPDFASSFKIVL
Method in brief: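 Fluorescence polarization competition: GST-tagged CIB1 (1 uM final) preincubated with compound 15 min at room temperature, then FITC-labelled alphaIIb peptide (100 nM final) added. After 15 min at room temperature, polarization read at Ex 480/Em 540.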

Question: How did the Potency turn out when `Cc1cn([C@H]2C[C@H](N[S+](=O)([O-])Cc3ccc([N+](=O)[O-])cc3)[C@@H](CO)O2)c(=O)[nH]c1=O` was run?
Answer: The Potency was “inactive”.

Question: Which Potency does the source give for `CC(Nc1nc(-c2ccccc2C(F)(F)F)nc2ccccc12)c1ccc(-c2ccncc2)cc1` (configuration not stated) here?
Answer: The Potency was “inactive”.

Question: With `Cc1ccnc(NC(=S)N2CCN(c3cc(C(F)(F)F)cc(C(F)(F)F)c3)CC2)c1` as the compound, how does the Potency read?
Answer: The Potency was “inactive”.

Question: Which Potency does the source give for `Cc1cc(C)nc(NC(=S)N2CCN(c3cccc([N+](=O)[O-])c3)CC2)c1` here?
Answer: Its Potency is “inactive”.

Question: For `N#Cc1ccc(-c2csc(N3CCC(C(N)=O)CC3)n2)cc1`, which Potency is on record?
Answer: The Potency was “inactive”.

Question: `O=C(Nc1ccc(Cl)c(Cl)c1)Nc1nnc(-c2ccc(F)cc2)s1` was tested. Which Potency did it give?
Answer: Its Potency is “inactive”.

Question: With `COc1ccccc1/C=C/C(=O)NCCc1nc2ccccc2n1CCOc1ccc(C)cc1` as the compound, how does the Potency read?
Answer: The Potency was “inactive”.

Question: How did the Potency turn out when `COc1ccc(-c2ccc3nnc(-c4ccccc4OC)n3n2)cc1OC` was run?
Answer: Its Potency is “inactive”.

Question: How did the Potency turn out when `O=C(Nc1cccnc1)c1cccs1` was run?
Answer: Its Potency is “inactive”.

Question: With `Fc1ccc(-c2nc(-c3ccncc3)nc3ccccc23)cc1F` as the compound, how does the Potency read?
Answer: Its Potency is “inactive”.

Question: `NC(=O)C1CCN(c2ncnc(-c3ccc4c(c3)OCCCO4)n2)CC1` was tested. Which Potency did it give?
Answer: The Potency was “inactive”.

Question: With `CC(C)CC(OC(=O)CNC(=O)c1ccccc1)C(=O)Nc1cc(C(F)(F)F)ccc1Cl` (configuration not stated) as the compound, how does the Potency read?
Answer: The Potency was “inactive”.

Question: For `Cc1ccc(S(=O)(=O)Nc2cccc3ccc[n+](C)c23)cc1`, which Potency is on record?
Answer: Its Potency is “inactive”.

Question: How did the Potency turn out when `Cc1cccc(-c2ccc3ncnc(NCc4cccs4)c3c2)c1` was run?
Answer: Its Potency is “inactive”.

Question: With `COc1cccc(-c2nnc3n2N=C(c2c(OC)cccc2OC)CS3)c1` as the compound, how does the Potency read?
Answer: Its Potency is “inactive”.

Question: For `CCOC(=O)C1CCN(C(=O)C(C)(C)NC(=O)Nc2ccc(N(C)C)cc2)CC1`, which Potency is on record?
Answer: Its Potency is “inactive”.

Question: `Cc1cnc(-c2ccccc2C(F)F)nc1NCC1CN(c2cnccn2)C1` was tested. Which Potency did it give?
Answer: The Potency was “inactive”.
